Assay [1] is described as follows: AP1 Signaling Pathway (AID 357).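 Also: ME-180 reporter cells stimulated with EGF at its EC50 level; % is scaled to controls: 0 for no effect and ±100 for the full control effect.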 The following applies: ME-180 AP-1-bla reporter, EGF-induced, beta-lactamase ratio, 5 h. Summed up:
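Modulation of EGF-driven AP-1 transcription was assessed with a beta-lactamase reporter in ME-180 cells. Compound and EC50 EGF were co-incubated 5 hours at 37 °C before 2.5-hour CCF4 loading at room temperature and dual-emission reading.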

Assay [2] concerns the target Cytochrome P450 1A2 (Homo sapiens) (UniProt P05177). Briefly: p450-cyp1a2 (AID 410; calls by dose curve; also: potency is read from the fitted curve at half-maximal effect). The following applies: recombinant CYP1A2, luciferin-ME demethylation, luminescence; series mostly up to 57 µM. Summed up:
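Luminescent readout of luciferin formed from Luciferin-ME by human CYP1A2; data normalized against complete inhibition by 57 uM furafylline. Enzyme 20nM, substrate 100uM at Km, 100mM KPO4 buffer, 60 min reaction at room temperature.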

Assay [3] can be described thus: NFAT Signaling Pathway (AID 444).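 Also: carbachol stimulus at about its EC50 of 1 µM final; % is scaled to controls: 0 for no effect and ±100 for the full control effect.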 The settings on record: Jurkat NFAT-bla M1, carbachol, beta-lactamase ratio, 5 h. The gist of the method: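 Jurkat cells with NFAT-driven β-lactamase reporter and co-expressed M1 receptor, stimulated with carbachol (final 1 uM, ~EC50), compound titration, 5 h at 37 °C. CCF4 loaded 1 h at RT; 460/530 nm ratio gave %activity and AC50.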

Assay [4] in a line: Stat Signaling Pathway (AID 446).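 Also: ME-180 cervical cancer cells given 40 pM IL-6 alongside compound; SIE-controlled beta-lactamase reporter measured as 460/530 nm FRET emission ratio; % is scaled to controls: 0 for no effect and ±100 for the full control effect.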 The following applies: ME-180 SIE beta-lactamase reporter, IL-6 stimulated, 5 h. Summed up:
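Reporter line: ME-180 cervical carcinoma, SIE-beta-lactamase. Treatment: compound with 40 pM IL-6, 5 hrs, 37 C, in low-serum OPTI-MEM with 10 mM HEPES pH 7.3. Detection: 460/530 nm fluorescence.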

Assay [5] deals with Mitogen-activated protein kinase 10 (Mus musculus) (UniProt Q61831). The assay is described as follows: JNK3 AlphaScreen Assay (AID 530).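 Also: kinase came from lysate of stimulated human HepG2 cells; signal reports phosphorylation of biotinylated GST-cJun 1-79 at Ser73 with 10 µM ATP; % is scaled to controls: 0 for no effect and ±100 for the full control effect.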 The settings on record: JNK3 lysate, c-Jun phosphorylation; series mostly up to 57.1 µM. The gist of the method: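 Pre-activated (IL-1β/TNFα) JNK3 in HepG2 lysates phosphorylates biotin-GST-cJun(1-79), 10 uM ATP; anti-phospho-cJun(Ser73) AlphaScreen read at room temperature, pH 7.6 Tris buffer. Compounds pre-incubated 15 min as titrations.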
Background: In Alpha technology, singlet oxygen from a donor bead excites a nearby acceptor bead.

The target in assay [6] is 3',5'-cyclic-AMP phosphodiesterase 4B (Homo sapiens) (UniProt Q07343). The assay is described as follows: qHTS Assay for Inhibitors of PDE-IV (AID 607; active = well fitted activation curve with a large enough effect in the main read-out, with a control signal flat, not every such curve was filed as active; also: % of control where 0% means no effect). The following applies: HEK293 ACTOne CNG channel cells, membrane potential fluorescence; series mostly up to 22.9 µM. Summed up: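 Cell-based read-out of cAMP via a modified cyclic nucleotide-gated channel and membrane potential dye (535/590 nm) in HEK293 cells expressing PDE4 endogenously. Compounds tested up to 22.9 uM final; 100 uM RO 20-1724 reference.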
3',5'-cyclic-AMP phosphodiesterase 4B (Homo sapiens), sequence (Q07343 whole entry, looked up): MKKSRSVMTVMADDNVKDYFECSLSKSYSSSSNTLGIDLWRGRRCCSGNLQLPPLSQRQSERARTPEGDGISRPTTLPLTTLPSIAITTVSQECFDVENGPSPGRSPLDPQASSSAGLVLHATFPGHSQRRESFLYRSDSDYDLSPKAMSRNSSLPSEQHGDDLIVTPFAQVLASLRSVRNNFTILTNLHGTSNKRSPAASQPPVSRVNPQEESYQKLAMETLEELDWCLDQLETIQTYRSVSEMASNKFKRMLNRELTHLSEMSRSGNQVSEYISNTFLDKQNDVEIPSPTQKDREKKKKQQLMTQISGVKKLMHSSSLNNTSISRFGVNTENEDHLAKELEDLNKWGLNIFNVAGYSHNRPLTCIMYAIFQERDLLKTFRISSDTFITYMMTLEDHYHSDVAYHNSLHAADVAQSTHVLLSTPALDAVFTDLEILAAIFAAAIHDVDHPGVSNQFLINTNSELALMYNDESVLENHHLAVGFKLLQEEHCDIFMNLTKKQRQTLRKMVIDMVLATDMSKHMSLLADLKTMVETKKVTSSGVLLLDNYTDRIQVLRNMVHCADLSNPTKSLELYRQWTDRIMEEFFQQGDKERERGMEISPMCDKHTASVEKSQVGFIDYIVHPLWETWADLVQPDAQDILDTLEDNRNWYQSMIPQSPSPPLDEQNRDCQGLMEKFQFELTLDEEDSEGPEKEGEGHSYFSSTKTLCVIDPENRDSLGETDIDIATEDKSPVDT

Assay [7] has as its target Pyruvate kinase (Leishmania mexicana) (UniProt Q27686). Briefly: qHTS Validation Assay for Inhibitors of Leishmania Mexicana Pyruvate Kinase (AID 945; active = well fitted curve in the direction sought with a large enough effect; an effect the other way counts as inactive or inconclusive;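 also: 0% = DMSO only neutral control wells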). The settings on record: purified L. mexicana pyruvate kinase, enzyme activity, E451W mutant enzyme; series mostly up to 57.5 µM. Summed up: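 qHTS eight-point titrations against 0.2 nM LmPYK (E451W) in imidazole buffer pH 7.2 with 0.5 mM PEP, 0.1 mM ADP; 1 h, room temperature. Readout: PKLight luminescence, normalized to neutral DMSO wells.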
A general note: Quantitative high-throughput screening tests each substance at several concentrations.

The target of assay [8] is Alpha-galactosidase A (Homo sapiens) (UniProt P06280). The assay is described as follows: Counterscreen for Glucocerebrosidase Inhibitors: qHTS Assay for Human alpha-Galactosidase at pH 4.5 (AID 992; active = well fitted curve in the direction sought with a large enough effect; an effect the other way counts as inactive or inconclusive; also: 0% is about no effect). The settings on record: purified enzyme, fluorogenic substrate; series mostly up to 76.9 µM. Summed up:
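Quantitative HTS: compounds tested from 0.7 nM up to 77 uM against 2 nM enzyme with 80 uM 4-MU alpha-D-galactopyranoside. The 20 min room-temperature reaction is stopped with 1M NaOH/1M glycine, pH 10.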
A general note: The purpose of a counterscreen is to sort out artefacts and off-target activity.

The target in assay [9] is alpha-glucosidase (Oryza sativa, rice) (UniProt Q653V4). The assay is described as follows: Counterscreen for Glucocerebrosidase Inhibitors: qHTS Assay for Rice alpha-Glucosidase at pH 5.0 (AID 997; active = well fitted curve in the direction sought with a large enough effect; an effect the other way counts as inactive or inconclusive;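 also: 0% = full activity with enzyme and -100% = basal without enzyme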). The following applies: rice alpha-glucosidase enzyme activity; series mostly up to 76.9 µM. The gist of the method: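 Rice alpha-glucosidase (4 nM final) with 400 uM 4-methylumbelliferyl-alpha-D-glucopyranoside in citrate buffer pH 5.0, 20 min at room temperature, stopped at pH 10; fluorescence 365/440 nm, compounds 0.7 nM–77 uM, AC50 from Hill fits.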

Assay [10] can be described thus: qHTS Assay for Lipid Storage Modulators (AID 1519; calls by dose curve). The settings on record: Drosophila S3 cells, BODIPY lipid droplet/cell ratio, laser cytometry, cells loaded with oleic acid; for activity change, negative = inhibition: at 25.7 µM (top of the series). Summed up: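 Cells seeded at 5,000 per well were treated with compounds over a concentration series and loaded with oleic acid (400 uM, as added). Lipid droplet fluorescence (488 nm excitation, 500-530 nm channel) was read by laser-scanning cytometry and normalized to 20 uM Triacsin C.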

The target in assay [11] is Glucocorticoid receptor (Homo sapiens) (UniProt P04150). The assay is described as follows: GR-GFP Redistribution (AID 450;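 active = compounds whose dose series gives a full or clear partial fitted curve of increased nuclear translocation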; also: potency is read from the fitted curve at half-maximal effect). The following applies: U2OS GR-GFP nuclear translocation, laser cytometry, 2 h.
Glucocorticoid receptor (Homo sapiens), sequence (P04150 whole entry, looked up): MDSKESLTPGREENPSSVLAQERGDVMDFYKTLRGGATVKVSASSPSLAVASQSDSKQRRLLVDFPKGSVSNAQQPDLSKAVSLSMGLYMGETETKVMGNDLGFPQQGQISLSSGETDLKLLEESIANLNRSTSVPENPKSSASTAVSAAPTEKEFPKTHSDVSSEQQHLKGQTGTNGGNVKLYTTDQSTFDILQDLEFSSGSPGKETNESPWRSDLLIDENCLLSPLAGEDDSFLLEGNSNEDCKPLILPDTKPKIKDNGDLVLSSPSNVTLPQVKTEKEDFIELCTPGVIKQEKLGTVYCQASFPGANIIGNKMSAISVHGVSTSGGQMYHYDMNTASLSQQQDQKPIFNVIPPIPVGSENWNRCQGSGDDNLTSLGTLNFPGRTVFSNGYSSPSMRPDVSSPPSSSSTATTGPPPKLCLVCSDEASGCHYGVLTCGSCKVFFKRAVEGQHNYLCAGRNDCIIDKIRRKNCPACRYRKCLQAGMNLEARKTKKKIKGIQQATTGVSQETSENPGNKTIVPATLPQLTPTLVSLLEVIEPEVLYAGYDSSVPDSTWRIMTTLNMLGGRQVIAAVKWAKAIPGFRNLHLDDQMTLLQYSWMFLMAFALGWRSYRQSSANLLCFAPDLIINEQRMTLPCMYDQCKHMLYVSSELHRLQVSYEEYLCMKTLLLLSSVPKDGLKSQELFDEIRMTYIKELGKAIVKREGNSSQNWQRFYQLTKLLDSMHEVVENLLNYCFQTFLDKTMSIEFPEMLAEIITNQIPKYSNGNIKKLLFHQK
Assay [12] shares this target. Briefly: GR-EFC Redistribution (AID 451; calls by dose curve; also: potency is read from the fitted curve at half-maximal effect). The following applies: CHO-K1 GR-EFC translocation, beta-gal luminescence, 2 h. The gist of the method:
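CHO-K1 cells expressing nuclear EA and GR-ED fragments of b-gal; compounds titrated up to 46 uM final, 2 h at 37 C. GR nuclear translocation read as complemented b-gal luminescence after 1 h RT detection.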

For assay [13], the target named is Ubiquitin carboxyl-terminal hydrolase 1 (Homo sapiens) (UniProt O94782). Briefly: Inhibitors of USP1/UAF1: Pilot qHTS (AID 504865; active = well fitted curve in the direction sought with a large enough effect; an effect the other way counts as inactive or inconclusive;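 also: rhodamine fluorescence freed from ubiquitin-rhodamine substrate followed over time; top concentration of the series differs between compounds; % is scaled to controls: 0 for no effect and ±100 for the full control effect; nearly all actives have a fitted effect of over 35% in size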). The following applies: purified USP1/UAF1, Ub-rhodamine cleavage fluorescence; series mostly up to 54.9 µM. The gist of the method:
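USP1/UAF1 complex (1nM) preincubated with compound 15 min at room temperature, then Ub-Rho substrate (150nM final) added. Fluorescence read kinetically at 480/540 nm, 6 reads every 60 seconds. Buffer: 50mM HEPES pH 7.8, 0.5mM EDTA, 0.1 mg/ml BSA, 1mM TCEP, 0.01% Tween-20.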

The target of assay [14] is ATP-dependent 6-phosphofructokinase (Trypanosoma brucei brucei) (UniProt O15648). Briefly: qHTS Assay to Find Inhibitors of T. brucei phosphofructokinase: hit validation (AID 492961; active = well fitted curve in the direction sought with a large enough effect; an effect the other way counts as inactive or inconclusive). The following applies: T. brucei PFK, ADP-Glo luminescence; series mostly up to 24.3 µM. The gist of the method: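 Compounds titrated; %activity normalized to 0x and 1x enzyme controls, curve-fitted. Readout: ADP-Glo luminescence after 45 min room-temperature reaction of 1.25 nM PFK, 0.1 mM ATP, 0.5 mM F6P, pH 8.0.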
ATP-dependent 6-phosphofructokinase (Trypanosoma brucei brucei), sequence (O15648 whole entry, looked up): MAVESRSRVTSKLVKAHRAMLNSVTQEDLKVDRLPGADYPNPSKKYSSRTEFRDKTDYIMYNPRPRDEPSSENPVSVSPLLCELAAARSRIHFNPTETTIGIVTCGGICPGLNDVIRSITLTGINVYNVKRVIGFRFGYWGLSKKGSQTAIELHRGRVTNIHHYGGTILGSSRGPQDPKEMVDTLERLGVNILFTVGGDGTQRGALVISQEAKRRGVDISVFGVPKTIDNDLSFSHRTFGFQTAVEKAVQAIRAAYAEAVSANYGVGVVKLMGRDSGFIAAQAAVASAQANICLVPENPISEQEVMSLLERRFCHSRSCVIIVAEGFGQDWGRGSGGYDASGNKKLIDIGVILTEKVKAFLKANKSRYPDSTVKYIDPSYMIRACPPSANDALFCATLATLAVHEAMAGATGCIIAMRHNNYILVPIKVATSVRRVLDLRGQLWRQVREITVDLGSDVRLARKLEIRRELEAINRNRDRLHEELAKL

Assay [15] has as its target Luciferin 4-monooxygenase (Photinus pyralis) (UniProt P08659). The assay is described as follows: Biochemical firefly luciferase enzyme assay for NPC (AID 624030; active = well fitted curve in the direction sought with a large enough effect; an effect the other way counts as inactive or inconclusive;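 also: purified P. pyralis luciferase at 10 nM with luciferin and ATP substrate; 0% = DMSO and -100% = full luciferase inhibition by PTC124 control; nearly all actives have a fitted effect of over 70% in size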). The settings on record: purified P. pyralis luciferase, luminescence, 5 min; series mostly up to 58.6 µM. The gist of the method: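 Purified P. pyralis luciferase at 10 nM in 50 mM Tris Acetate (final), luminescence read within 5 minutes of enzyme addition to compounds. Activity normalised to PTC124 versus DMSO; concentration-response curves classed by r2, magnitude and activity.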

A short description of assay [16]: qHTS profiling for inhibitors of Plasmodium falciparum proliferation (AID 504749; active = well fitted curve in the direction sought with a large enough effect; an effect the other way counts as inactive or inconclusive;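 also: 0% = DMSO vehicle and full inhibition = artemisinin control; nearly all actives have a fitted effect of over 60% in size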). The following applies: P. falciparum in erythrocytes, SYBR Green DNA, 72 h; at 28.7 µM (top of the series); parasite line A. Summed up: (§1)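 P. falciparum-infected erythrocytes (0.3% parasitemia, 2.5% hematocrit) incubated with compound 72 h at 37 C, 5% CO2. Parasite DNA detected by SYBR Green after lysis, overnight at room temperature; normalised to 0.29 uM artemisinin and DMSO.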

Assay [17] deals with AS120. Described as above. The settings on record: P. falciparum in erythrocytes, SYBR Green DNA, 72 h; series mostly up to 28.7 µM. Summed up: as §1
Assay [18] has as its system CP238. The description is as above. The following applies: P. falciparum in erythrocytes, SYBR Green DNA, 72 h; series mostly up to 12.8 µM. Summed up: as §1
Assay [19] relates to CP265. The assay is described as above. The settings on record: P. falciparum in erythrocytes, SYBR Green DNA, 72 h; series mostly up to 12.8 µM. Summed up: as §1
The subject of assay [20] is FAB9. The description is as above. The following applies: P. falciparum in erythrocytes, SYBR Green DNA, 72 h; series mostly up to 12.8 µM. The gist of the method:
as §1

[21] abbreviates: measured here: cell count channel max response.
Where [22] appears, read: measured here: lipid channel max response.

Values joined by “and” are separate entries in the source; they are usually repeats but may differ in a detail not shown here. Equal values may be shown once. Inconclusive results are not listed. Active and inactive are the calls of the source. Unless noted, calls follow the shape of the dose curve; as a rule, active = well fitted curve in either direction with a large enough effect (not every such curve was filed as active); inconclusive = small, poorly fitted or top-dose-only effect, or another doubt; inactive = flat fitted curve, though single readings scatter.

Ubiquitin carboxyl-terminal hydrolase 1 (Homo sapiens), sequence (O94782 whole entry, looked up): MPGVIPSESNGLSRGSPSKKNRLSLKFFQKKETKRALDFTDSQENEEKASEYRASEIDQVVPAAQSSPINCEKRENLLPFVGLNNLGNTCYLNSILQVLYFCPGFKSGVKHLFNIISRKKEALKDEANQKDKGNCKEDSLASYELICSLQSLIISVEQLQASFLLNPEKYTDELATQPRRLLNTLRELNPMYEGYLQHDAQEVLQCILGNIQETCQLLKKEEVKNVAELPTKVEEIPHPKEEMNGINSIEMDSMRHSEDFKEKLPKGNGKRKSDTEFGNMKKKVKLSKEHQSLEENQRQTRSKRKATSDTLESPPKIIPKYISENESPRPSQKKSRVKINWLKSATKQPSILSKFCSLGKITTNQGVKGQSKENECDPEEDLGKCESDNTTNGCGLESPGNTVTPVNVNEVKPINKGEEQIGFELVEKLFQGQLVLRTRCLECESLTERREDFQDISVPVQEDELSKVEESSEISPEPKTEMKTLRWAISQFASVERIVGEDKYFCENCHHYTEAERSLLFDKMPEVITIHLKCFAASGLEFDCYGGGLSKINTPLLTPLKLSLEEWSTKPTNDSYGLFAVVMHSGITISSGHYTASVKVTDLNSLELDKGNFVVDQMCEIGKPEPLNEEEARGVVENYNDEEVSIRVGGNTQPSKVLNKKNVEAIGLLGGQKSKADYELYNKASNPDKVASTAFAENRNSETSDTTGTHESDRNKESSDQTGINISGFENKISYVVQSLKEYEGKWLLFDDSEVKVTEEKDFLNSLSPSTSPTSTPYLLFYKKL
Cytochrome P450 1A2 (Homo sapiens), sequence (P05177 whole entry, looked up): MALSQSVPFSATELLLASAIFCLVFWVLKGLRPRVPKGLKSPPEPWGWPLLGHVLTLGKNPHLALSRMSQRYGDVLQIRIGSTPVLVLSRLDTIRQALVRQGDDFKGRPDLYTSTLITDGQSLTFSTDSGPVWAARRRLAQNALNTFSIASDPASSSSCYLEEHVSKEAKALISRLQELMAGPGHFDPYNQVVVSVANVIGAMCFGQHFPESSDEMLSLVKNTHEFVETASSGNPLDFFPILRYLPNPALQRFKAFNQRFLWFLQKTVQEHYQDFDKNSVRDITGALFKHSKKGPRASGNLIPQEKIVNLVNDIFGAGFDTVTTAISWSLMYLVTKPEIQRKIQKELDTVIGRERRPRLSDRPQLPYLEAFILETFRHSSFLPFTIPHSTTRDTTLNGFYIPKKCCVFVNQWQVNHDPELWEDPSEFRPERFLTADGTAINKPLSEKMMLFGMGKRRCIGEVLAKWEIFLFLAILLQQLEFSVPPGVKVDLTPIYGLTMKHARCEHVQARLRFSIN
Luciferin 4-monooxygenase (Photinus pyralis), sequence (P08659 whole entry, looked up): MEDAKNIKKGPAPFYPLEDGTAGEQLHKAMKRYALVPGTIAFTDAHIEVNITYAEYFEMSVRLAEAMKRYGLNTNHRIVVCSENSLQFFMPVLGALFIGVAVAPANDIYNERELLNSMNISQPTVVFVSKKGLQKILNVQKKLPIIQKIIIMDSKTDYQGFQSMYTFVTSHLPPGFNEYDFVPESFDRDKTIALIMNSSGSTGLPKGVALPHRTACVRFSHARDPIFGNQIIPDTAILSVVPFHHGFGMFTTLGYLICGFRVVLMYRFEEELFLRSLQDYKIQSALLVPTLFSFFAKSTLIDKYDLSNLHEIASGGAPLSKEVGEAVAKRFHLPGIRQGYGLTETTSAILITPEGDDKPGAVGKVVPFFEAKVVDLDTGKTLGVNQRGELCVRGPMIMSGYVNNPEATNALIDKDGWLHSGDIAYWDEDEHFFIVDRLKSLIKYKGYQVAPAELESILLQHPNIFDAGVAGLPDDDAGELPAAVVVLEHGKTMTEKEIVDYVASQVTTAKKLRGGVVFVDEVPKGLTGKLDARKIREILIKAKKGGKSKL
Alpha-galactosidase A (Homo sapiens), sequence (P06280 whole entry, looked up): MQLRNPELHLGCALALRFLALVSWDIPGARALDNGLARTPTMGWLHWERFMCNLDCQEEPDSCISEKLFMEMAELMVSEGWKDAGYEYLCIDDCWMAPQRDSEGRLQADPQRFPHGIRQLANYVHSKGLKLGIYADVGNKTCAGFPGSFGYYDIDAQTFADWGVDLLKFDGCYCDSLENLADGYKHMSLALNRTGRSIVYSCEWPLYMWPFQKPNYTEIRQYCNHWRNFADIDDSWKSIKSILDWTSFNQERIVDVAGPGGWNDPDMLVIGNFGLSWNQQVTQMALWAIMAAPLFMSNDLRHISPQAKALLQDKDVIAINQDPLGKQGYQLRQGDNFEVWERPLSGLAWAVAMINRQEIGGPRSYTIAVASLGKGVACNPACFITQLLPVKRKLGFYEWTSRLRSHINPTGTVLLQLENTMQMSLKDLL
Pyruvate kinase (Leishmania mexicana), sequence (Q27686 2-499 E452W): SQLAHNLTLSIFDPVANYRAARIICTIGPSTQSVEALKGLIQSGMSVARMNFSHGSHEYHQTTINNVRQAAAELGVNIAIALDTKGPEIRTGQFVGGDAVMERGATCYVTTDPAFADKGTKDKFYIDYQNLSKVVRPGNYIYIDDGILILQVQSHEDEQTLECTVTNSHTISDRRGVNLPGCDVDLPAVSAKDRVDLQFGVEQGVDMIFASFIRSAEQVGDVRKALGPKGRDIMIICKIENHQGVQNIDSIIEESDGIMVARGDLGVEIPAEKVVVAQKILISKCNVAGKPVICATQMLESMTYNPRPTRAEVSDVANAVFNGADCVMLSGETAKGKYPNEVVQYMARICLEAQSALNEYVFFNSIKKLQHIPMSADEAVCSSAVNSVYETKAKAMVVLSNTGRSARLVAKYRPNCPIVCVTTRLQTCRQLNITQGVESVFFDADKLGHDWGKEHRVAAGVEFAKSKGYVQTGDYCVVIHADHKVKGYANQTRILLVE

Regarding `O[C@@](CCN1CCCCC1)(c1ccccc1)C1CCCCC1`, the activity change, negative = inhibition in assay [1] (at 17.2 µM (top of the series)) is 7.19% (inactive); in assay [1] (at 38 µM (top of the series)), 17.8% (inactive); in assay [3] (at 17.2 µM (top of the series)), -51.7% (active); in assay [3] (at 38 µM (top of the series)), -75.1% (active); in [10], -1.35% (inactive). Further, the Potency entry in assay [2], in [5] and in assay [6] was “inactive” throughout. Moreover, the activity, negative = inhibition is -9.32% (inactive) in [4] (at 17.2 µM (top of the series)) and 15.1% (inactive) in assay [4] (at 38 µM (top of the series)). Moreover, the compound was classed as inactive in assay [7], in assay [8] and in assay [9]. For the same compound, the max response in assay [10] (setting [21]) is -17.3%; in [10] (setting [22]) it was -19.7%.

`O=C(O)/C=C\c1ccc(O)c(O)c1`: the activity change, negative = inhibition was -12.5% (inactive) in [1] (at 17.2 µM (top of the series)), -5.91% (inactive) in assay [1] (at 38 µM (top of the series)), -7.46% [at 38 µM] (inactive) in assay [3] (at 7.69 µM (top of the series) unless noted) and -3.56% (inactive) in assay [10]. For the same compound, the Potency entry in assay [2], in assay [5], in assay [6] and in [13] was “inactive” in each case. Also, the activity, negative = inhibition was 3.52% (inactive) in assay [4] (at 17.2 µM (top of the series)) and 10.1% (inactive) in assay [4] (at 38 µM (top of the series)). Also, the Potency was > 46 µM (inactive) and > 20.6 µM (inactive) in assay [11]; > 46 µM (inactive) and > 20.6 µM (inactive) in [12]. For the same compound, the max response in [10] (setting [21]) was -1.26%; in assay [10] (setting [22]) it was -2.45%.

With `CN(C)[C@@H]1C(=O)C(C(N)=O)=C(O)[C@]2(O)C(=O)C3=C(O)c4c(O)ccc(Cl)c4[C@H](O)[C@H]3C[C@@H]12`, the activity change, negative = inhibition in assay [1] (at 17.2 µM (top of the series)) is -2.16% (inactive); in assay [1] (at 38 µM (top of the series)) it was -12.4% (inactive); in assay [3] (at 17.2 µM (top of the series)), -15.3% (inactive); in [3] (at 38 µM (top of the series)), -6.38% (inactive); in [10], 2.69% (inactive). The Potency entry in assay [2], in [5], in assay [6], in [13], in assay [17] and in assay [18] was “inactive” throughout. In addition, the Potency entry in [19] and in assay [20] was “inactive” in each case. The activity, negative = inhibition in assay [4] (at 17.2 µM (top of the series)) was -1.53% (inactive); in assay [4] (at 38 µM (top of the series)) it was 3.61% (inactive); in assay [16], -26.7% (inactive). The Potency was > 46 µM (inactive) and > 20.6 µM (inactive) in [11]; > 46 µM (inactive) and > 20.6 µM (inactive) in assay [12]. Moreover, the compound was classed as inactive in [7], in assay [8], in assay [9], in assay [14] and in assay [15]. The max response stood at 4.73% in [10] (setting [21]) and 8.96% in assay [10] (setting [22]).

For the compound `O=C(C1CCCCC1)N1CC(=O)N2CCc3ccccc3[C@@H]2C1`, the activity change, negative = inhibition in assay [1] (at 17.2 µM (top of the series)) is 6.31% (inactive); in [1] (at 38 µM (top of the series)), -5.21% (inactive); in [3] (at 17.2 µM (top of the series)), 3.18% (inactive); in [3] (at 38 µM (top of the series)), -8.74% (inactive); in assay [10], 1.99% (inactive). The Potency in assay [2] was 12.6 µM (active) and 10 µM (active); in [11], > 46 µM (inactive) and > 20.6 µM (inactive); in [12] it was > 46 µM (inactive) and > 20.6 µM (inactive). For the same compound, the activity, negative = inhibition is -1.88% (inactive) in [4] (at 17.2 µM (top of the series)) and -0.96% (inactive) in assay [4] (at 38 µM (top of the series)). The Potency entry in assay [5], in assay [6] and in [13] was “inactive” in each case. Further, the max response was found to be 3.5% in assay [10] (setting [21]) and 8.95% in assay [10] (setting [22]). Besides, the result in assay [14] and in [15] was inactive.

Values taken from PubChem BioAssay (NCATS).
